Measurements from PubChem BioAssay AID624331 (National Center for Advancing Translational Sciences (NCATS), 2012).
Inconclusive results are not listed. Unmarked numbers belong to inactive results. The source made the active and inactive calls. Calls follow the shape of the dose curve; as a rule, active = well fitted activation curve with a large enough effect; inconclusive = small, poorly fitted or top-dose-only effect; inactive = no such curve, though single readings can be large or run the other way.

Assay: qHTS assay for re-activators of p53 using a Luc reporter: Hit Validation with no p53 Expressed; as to activity change, positive = activation: 0% is about no effect
Conditions: p53-null cells, luciferase reporter counter-screen; series mostly up to 46.1 µM; activity change, positive = activation: at the top concentration
In short: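 Counter-screen of primary hits in a cell line not transfected with p53, in Opti-MEM with 10% FBS; compounds at several concentrations (10 mM stock, 1:5; top 46.1 µM in well), 24 h at 37 deg C, 5% CO2. Luminescence read after 10 min with Amplite reagent.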
Potency is read from the fitted curve at half-maximal effect.

Row | SMILES | activity change, positive = activation | Potency
1 | COc1ccc(-n2c(C)cc(C(=O)COc3ccc(C)nc3[N+](=O)[O-])c2C)cc1 | -28.6% | 
2 | COc1ccc(S(=O)(=O)NC2CC(C)(C)NC(C)(C)C2)c2ccccc12 | 9.79% | 
3 | O=C(CNS(=O)(=O)c1cccc(Cl)c1)Nc1ccc(-c2nc3ccccc3s2)cc1 | 58.9% | 
4 | CCCCn1c(/C=N/Nc2nc3ccccc3[nH]2)nc2ccccc21 | 87% | 
5 | CCOP(=O)(OCC)C(NC(=O)Nc1ccccc1)C(N)=O (stereo not given) | -30.4% | 
6 | N#C/C(=C\c1ccccc1[N+](=O)[O-])c1nc(C2CC2)cs1 |  | 11.6 µM (active)
7 | NS(=O)(=O)c1ccc(CCNCc2cccnc2)cc1 | -31.2% | 
8 | O=C(CC(Nc1ccc(F)cc1)C(=O)OCC(=O)c1cccs1)c1ccccc1 (stereo not given) | 9.18% | 
9 | CN(NC1CC(=O)N(c2ccccc2)C1=O)c1ccccc1 (stereo not given) | 25.3% | 
10 | CC(C)NC(=S)N1CCN(S(C)(=O)=O)CC1 | 20.5% | 
11 | COc1ccc(C(C)(C)C)cc1NC(=O)Nc1ccc2c(c1)OCO2 | 29.8% | 
12 | O=C1CCCC(O)=C1N=Nc1ccc2c(c1)OCO2 | 13.7% | 
13 | O=C(/C=C/Nc1ccccc1F)c1cccs1 | 40.9% | 
14 | CN(C)c1ccc(NC(=O)CCCc2ccccc2)cc1 | 91.2% | 
15 | O=C(NN=C1CCCCCC1)c1cccs1 | 57% | 
16 | OC(COc1ccc2cc(Br)ccc2c1)CN1CCCC1 (stereo not given) | 66.1% | 
17 | C/C(CC(C)C)=N\NC(=O)Nc1ccccc1 | -0.197% | 
18 | Cc1ccc(NC(=O)CCN2C(=O)c3cccc([N+](=O)[O-])c3C2=O)c(Br)c1 | 5.27% | 
19 | Cc1ccccc1Nc1nc(N)nc(COC(=O)c2ccco2)n1 | 85.7% | 
20 | Cc1ccc2nc(-c3ccc(NC(=O)COC(=O)c4cncc(Br)c4)cc3)sc2c1 | -17.4% | 
